Values without a mark were called inactive. A call without a number means that no potency is given here. For some of these results: Potency and affinity values are given separately. The source made the active and inactive calls. Unless noted, how the calls were made is not given here.
Key:
[1] = antimalarial activity against Dd2 strain (AID 2302;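 active means growth inhibition above 50% at the single 2 µM test dose, taken to imply half-maximal potency below 2 µM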); details: P. falciparum Dd2 in RBCs, LDH growth readout, 72 h; at 2 µM; hits give high values
[2] = HepG2 cytotoxicity, primary screen, cytotoxicity control for P. falciparum antimalarial project, cell-based, ATP luminescence (AID 2303;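 active means inhibition above 50%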); details: HepG2 viability, 24-48 h, at 10 µM, hits give high values
[3] = target: L-lactate dehydrogenase (Plasmodium falciparum (isolate CDC / Honduras)) (UniProt Q27743); assay: PfLDH activity inhibition – cell lysate, 3D7 strain, counter-screen for P. falciparum growth inhibition project (AID 2304); details: P. falciparum 3D7 crude extract, LDH APAD/NBT absorbance; at 2 µM; hits give high values
[4] = inhibition of 3D7 malaria parasite growth – strain 3D7 (AID 2306); details: P. falciparum 3D7 erythrocytic growth, LDH absorbance, 72 h; at 2 µM; hits give high values
[5] = target: Calcium-dependent protein kinase 1 (Plasmodium falciparum (isolate 3D7)) (UniProt P62344); assay: PfCDPK1 kinase inhibitors, biochemical, TCAMS library (AID 1159585; cut-off not given, nearly all actives have IC50 up to about 0.98 µM;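 further: inhibitors leave more ATP so luminescence rises with inhibition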); details: recombinant PfCDPK1, Kinase-Glo ATP depletion luminescence
[6] = target: Plasmodium falciparum protein kinase 6 (PK6, PF3D7_1337100) (UniProt Q8IDW1); assay: PfPK6 kinase inhibitors, biochemical, TCAMS library (AID 1159586); details: recombinant PfPK6, Kinase-Glo ATP depletion luminescence
[7] = target: Protein kinase 7 (PK7), Plasmodium falciparum 3D7 (PF3D7_0213400) (UniProt Q7YTF7); assay: inhibition of Plasmodium PK7 catalytic activity – biochemical, TCAMS antimalarial set, Kinase-Glo luminescence (AID 1159587); details: recombinant PfPK7, Kinase-Glo ATP depletion luminescence
[8] = target: Calcium-dependent protein kinase 4 (Plasmodium falciparum (isolate 3D7)) (UniProt Q8IBS5); assay: PfCDPK4 kinase inhibitors, biochemical, TCAMS library (AID 1159588; cut-off not given, nearly all actives have IC50 up to about 0.91 µM); details: recombinant PfCDPK4, Kinase-Glo ATP depletion luminescence
Chain of Calcium-dependent protein kinase 4 (Plasmodium falciparum (isolate 3D7)) (Q8IBS5 whole entry, looked up): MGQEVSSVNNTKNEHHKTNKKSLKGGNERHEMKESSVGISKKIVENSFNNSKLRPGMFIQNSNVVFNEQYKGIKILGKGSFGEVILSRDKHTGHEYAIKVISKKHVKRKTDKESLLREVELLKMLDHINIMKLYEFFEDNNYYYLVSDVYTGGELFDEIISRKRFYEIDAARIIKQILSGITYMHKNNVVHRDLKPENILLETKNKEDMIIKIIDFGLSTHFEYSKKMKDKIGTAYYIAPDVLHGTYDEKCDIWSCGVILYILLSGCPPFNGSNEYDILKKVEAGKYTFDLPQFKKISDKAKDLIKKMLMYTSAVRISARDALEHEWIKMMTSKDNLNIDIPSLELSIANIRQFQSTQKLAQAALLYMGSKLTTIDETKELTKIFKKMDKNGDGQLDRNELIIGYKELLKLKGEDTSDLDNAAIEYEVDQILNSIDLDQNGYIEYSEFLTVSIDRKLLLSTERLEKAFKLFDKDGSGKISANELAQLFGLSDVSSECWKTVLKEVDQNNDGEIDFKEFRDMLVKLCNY

Chain of Plasmodium falciparum protein kinase 6 (PK6, PF3D7_1337100) (Q8IDW1 1-305): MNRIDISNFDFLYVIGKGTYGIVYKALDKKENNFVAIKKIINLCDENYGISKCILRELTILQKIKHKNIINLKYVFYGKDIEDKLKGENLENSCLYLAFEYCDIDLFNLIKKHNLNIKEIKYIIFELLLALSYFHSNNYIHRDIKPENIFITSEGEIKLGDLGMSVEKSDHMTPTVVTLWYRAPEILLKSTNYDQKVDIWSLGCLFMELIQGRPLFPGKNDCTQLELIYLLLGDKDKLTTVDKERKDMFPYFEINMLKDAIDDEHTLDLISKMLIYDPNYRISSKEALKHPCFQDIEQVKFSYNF
Chain of Calcium-dependent protein kinase 1 (Plasmodium falciparum (isolate 3D7)) (P62344 whole entry, looked up): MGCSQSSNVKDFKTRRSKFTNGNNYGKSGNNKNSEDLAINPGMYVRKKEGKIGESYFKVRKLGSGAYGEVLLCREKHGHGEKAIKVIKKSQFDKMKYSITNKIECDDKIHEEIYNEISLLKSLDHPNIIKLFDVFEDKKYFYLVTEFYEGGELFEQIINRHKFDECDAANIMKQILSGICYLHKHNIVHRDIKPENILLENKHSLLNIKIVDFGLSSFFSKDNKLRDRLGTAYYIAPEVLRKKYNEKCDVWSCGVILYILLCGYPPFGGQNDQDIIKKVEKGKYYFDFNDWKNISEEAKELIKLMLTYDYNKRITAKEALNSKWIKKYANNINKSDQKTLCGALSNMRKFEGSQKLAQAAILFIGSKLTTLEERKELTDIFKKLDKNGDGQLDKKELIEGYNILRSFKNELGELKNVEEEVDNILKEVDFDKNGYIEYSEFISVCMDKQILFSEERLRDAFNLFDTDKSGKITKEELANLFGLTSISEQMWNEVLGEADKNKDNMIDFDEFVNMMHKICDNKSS
Chain of L-lactate dehydrogenase (Plasmodium falciparum (isolate CDC / Honduras)) (Q27743 whole entry, looked up): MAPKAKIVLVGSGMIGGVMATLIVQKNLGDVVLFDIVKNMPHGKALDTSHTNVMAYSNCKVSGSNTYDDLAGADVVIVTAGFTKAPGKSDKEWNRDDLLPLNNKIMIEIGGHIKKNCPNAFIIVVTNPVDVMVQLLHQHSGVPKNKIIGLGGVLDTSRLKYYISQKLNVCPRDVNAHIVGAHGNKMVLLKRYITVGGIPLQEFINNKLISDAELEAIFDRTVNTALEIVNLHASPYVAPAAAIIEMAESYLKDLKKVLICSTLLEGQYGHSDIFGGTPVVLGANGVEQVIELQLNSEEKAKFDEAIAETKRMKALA
Chain of Protein kinase 7 (PK7), Plasmodium falciparum 3D7 (PF3D7_0213400) (Q7YTF7 1-343): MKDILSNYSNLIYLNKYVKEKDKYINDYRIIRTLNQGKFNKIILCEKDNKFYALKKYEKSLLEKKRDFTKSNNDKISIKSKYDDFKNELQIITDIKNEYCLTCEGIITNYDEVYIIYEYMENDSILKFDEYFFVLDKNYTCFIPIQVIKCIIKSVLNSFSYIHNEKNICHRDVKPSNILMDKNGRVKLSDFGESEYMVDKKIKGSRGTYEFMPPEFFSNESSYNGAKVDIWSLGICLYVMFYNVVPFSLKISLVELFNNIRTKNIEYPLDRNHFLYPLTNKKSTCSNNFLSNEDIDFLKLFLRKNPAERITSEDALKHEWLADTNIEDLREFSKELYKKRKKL

Structure (SMILES)	growth inhibition [1]	inhibition [2]	inhibition [3] [%]	growth inhibition [4]	outcome [5]	outcome [6]	outcome [7]	outcome [8]
COc1ccc(-c2nc(NC(=O)CSc3ccc([N+](=O)[O-])cc3)sc2C)cc1	100% (active)	-6%	-1	101% (active)	inactive	inactive	inactive	inactive
O=C(Nc1ccccc1Cc1ccccc1)c1ccccc1[N+](=O)[O-]	59% (active)	-6%	3	98% (active)	inactive	inactive	inactive	inactive
CN(Cc1cccc(F)c1)C1CCCN(c2cc(NC(=O)c3ccccc3)ccn2)C1 (stereo not drawn)	50% (active)	3%	-3	93% (active)	inactive	inactive	inactive	inactive
Cc1ccc2[nH]c3c(NCCN(C)C)ncnc3c2c1	5%	9%	0	99% (active)	inactive	inactive	inactive	inactive
O=C(Nc1ccc(C(=O)OC[C@@H]2CCCN3CCCC[C@H]23)cc1)c1ccc(Cl)c(Cl)c1	37%	20%	0	99% (active)	inactive	inactive	inactive	inactive
CCC[C@@H]([C@@H](Cc1ccc(C)s1)C(=O)N[C@@H](CNC(C)=O)C(=O)Nc1nccs1)N(O)C=O	96% (active)	-1%	2	97% (active)	inactive	inactive	inactive	inactive
Cc1cccc(CN2CCCN(Cc3ccc(C(=O)Nc4ccc(Cl)cc4)cc3)CC2)c1	17%	54% (active)	3	92% (active)	inactive	inactive	inactive	inactive
CCCCc1cc(NCc2ccncc2)nc(Nc2ccc(OC)cc2)n1	22%	11%	0	93% (active)	inactive	inactive	inactive	inactive
CCc1cc2c3c(N)nc(N)nc3ccc2n1C(C)CC (stereo not drawn)	99% (active)	73% (active)	0	100% (active)	inactive	inactive	inactive	inactive
CC(C)C1C(O)=C(c2ccc3ccccc3c2)C(=O)N1Cc1ccsc1 (stereo not drawn)	82% (active)	11%	3	88% (active)	inactive	inactive	inactive	inactive
COc1cc2nc(C)nc(Nc3ccc(Oc4ccccc4)cc3)c2cc1OC	72% (active)	-8%	6	101% (active)	inactive	inactive	inactive	inactive
O=C(NCC1CCC(C(=O)NC2CCCc3ccccc32)CC1)c1ccc(O)c(-c2ccc(Cl)c(Cl)c2)c1 (stereo not drawn)	86% (active)	-5%	-4	93% (active)	inactive	inactive	inactive	inactive
c1ccc(CSC2=NNC(c3ccccn3)S2)cc1 (stereo not drawn)	65% (active)	6%	0	80% (active)	inactive	inactive	inactive	inactive
COc1ccc(NC(C)C(=O)Nc2ccc(Br)cc2)cc1S(=O)(=O)N1CCCCC1 (stereo not drawn)	97% (active)	2%	-2	99% (active)	inactive	inactive	inactive	inactive
NC(=O)c1ccc(-c2ccc3ccnc(N)c3c2)cc1	98% (active)	56% (active)	-2	101% (active)	inactive	inactive	inactive	inactive
COc1cc(C(=O)N2CCOC(CCN3CC[C@@H]4c5ccccc5C[C@@H]43)(c3ccc(Cl)c(Cl)c3)C2)cc(OC)c1OC (stereo partly drawn)	82% (active)	32%	1	88% (active)	inactive	inactive	inactive	inactive
Cc1nc(-c2cccc(Nc3nccc(NCC(O)c4cccc(F)c4)n3)c2)cs1 (stereo not drawn)	59% (active)	39%	1	98% (active)	inactive	inactive	inactive	inactive
Brc1ccc(Nc2nc(NCC3CCCO3)c3ccccc3n2)cc1 (stereo not drawn)	99% (active)	13%	-3	100% (active)	inactive	inactive	inactive	inactive
N#Cc1ccc(CN2CCC(Oc3ccc(NC(=O)c4ccsc4)cc3Cl)C2)cc1 (stereo not drawn)	79% (active)	29%	-2	88% (active)	inactive	inactive	inactive	inactive
CNC(=O)c1ccc2nc(C3CC3)n(CC3CCN(S(=O)(=O)c4cccc(Cl)c4)CC3)c2c1	100% (active)	-6%	3	100% (active)	inactive	inactive	inactive	inactive
COc1c(C2CCN(CCCCNC(=O)c3ccc(-c4ccc(Cl)cc4)c(O)c3)CC2)ccc2c1CCCC2	99% (active)	91% (active)	-5	102% (active)	inactive	inactive	inactive	inactive

Structure (SMILES)	growth inhibition [1]	inhibition [2]	inhibition [3] [%]	growth inhibition [4]	outcome [5]	outcome [6]	outcome [7]	outcome [8]
Oc1ccc(CCNc2nc(NCCCOc3ccccc3-c3cccnc3)nc(N3CCNCC3)n2)cc1	1%	10%	0	92% (active)	inactive	inactive	inactive	inactive
O=C(Nc1ccc(Cl)cc1)Nc1cccc(-c2cccc(-c3nc4ccc(C(F)(F)F)cc4[nH]3)c2)c1	97% (active)	87% (active)	1	99% (active)	inactive	inactive	inactive	inactive
c1cc(CNCC2CCN(CC3CCCCC3)CC2)cc(-n2ccnc2)c1	99% (active)	18%	-1	102% (active)	inactive	inactive	inactive	inactive
Cn1nc(-c2cccc(CNCc3ccccc3)c2)c2cnc(NC3CCCC3)nc21	11%	5%	1	85% (active)	inactive	inactive	inactive	inactive
O=c1cc(NCCCNCc2cc3ccc(Br)cc3s2)[nH]c2ccccc12	8%	18%	-2	92% (active)	inactive	inactive	inactive	inactive
CC(C)COc1ccc(Cl)cc1Cc1nc(-c2nc3nc(N4CCN(C)CC4)ccc3[nH]2)cs1	27%	29%	-6	99% (active)	inactive	inactive	inactive	inactive
Cc1cc2nc(-c3ccc(OCC(=O)NCc4ccc(C(C)(C)C)cc4)cc3)[nH]c2cc1C	0%	11%	2	94% (active)	inactive	inactive	inactive	inactive
O=C(Nc1ccc(CN2CCOCC2)cc1)c1ccc(-c2ccc(Cl)cc2)o1	11%	22%	-6	98% (active)	inactive	inactive	inactive	inactive
COc1nc(Nc2cccc(C)c2)nc(OC)n1	-5%	46%	1	94% (active)	inactive	inactive	inactive	inactive
CCCCC([C@@H](Cc1ccc2ccccc2c1)C(=O)N[C@H](C(=O)NC)C(C)(C)C)N(O)C=O (stereo partly drawn)	97% (active)	-6%	5	100% (active)	inactive	inactive	inactive	inactive
CC(C)(C)c1ccc(N2C(N)=NC(N)=NC2(C)C)cc1Cl	3%	51% (active)	-5	94% (active)	inactive	inactive	inactive	inactive
Cc1ccc(Nc2ccnc(Nc3ccc(C)c(F)c3)n2)cc1O	27%	4%	-4	100% (active)	inactive	inactive	inactive	inactive
Fc1ccc2nc(-c3cccc(-c4ccc(CN5CCCCC5)cc4)c3)[nH]c2c1	97% (active)	46%	-2	99% (active)	inactive	inactive	inactive	inactive
CN1CCN(c2ccnc3ccc(NC(=O)Nc4ccc5c(c4)CCCC5=O)cc23)CC1	90% (active)	8%	4	101% (active)	inactive	inactive	inactive	inactive
CCCCCCNC(=O)C1Cc2c([nH]c3ccc(C)cc23)C2(CCN(Cc3ccccc3)CC2)N1 (stereo not drawn)	25%	25%	6	84% (active)	inactive	inactive	inactive	inactive
NS(=O)(=O)c1ccc(CNC(=O)c2cnc3c(O)cccc3c2Nc2cccc(NC(=O)c3ccc(Cl)c(Cl)c3)c2)cc1	35%	56% (active)	-1	97% (active)	inactive	inactive	inactive	inactive
Clc1cccc(CNC2CCN(CC3CCCCC3)CC2)c1	24%	4%	-2	97% (active)	inactive	inactive	inactive	inactive
CCN(CC)CCCNc1c2ccccc2nc2ccccc12	0%	17%	-1	100% (active)	inactive	inactive	inactive	inactive
CC1CN(c2ccc(C(=O)NCC3CC3)cc2NC(=O)OCc2ccccc2)CC(C)O1 (stereo not drawn)	76% (active)	-5%	-2	91% (active)	inactive	inactive	inactive	inactive
O=c1sn(-c2csc3ccccc23)c2ccccc12	54% (active)	14%	-6	94% (active)	inactive	inactive	inactive	inactive
